Assay results taken from PubChem BioAssay (NCATS).
Unmarked numbers belong to inactive results. Results filed as inconclusive are left out. The source made the active and inactive calls. Unless noted, calls come from the whole dose curve; as a rule, active = well fitted curve in either direction with a large enough effect (not every such curve was filed as active); inconclusive = small, poorly fitted or top-dose-only effect, or another doubt; inactive = flat fitted curve, though single readings scatter.

Columns and labels:
[1] = AP1 Signaling Pathway (AID 357); settings: ME-180 AP-1-bla reporter, EGF-induced, beta-lactamase ratio, 5 h; at 17.2 µM (top of the series) unless noted; note: % is set by controls: 0 for no effect and ±100 for the full control effect
In short: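 AP-1-bla ME-180 cells with beta-lactamase reporter under AP-1 response element, stimulated with EC50 EGF; compounds titrated, 5 hours at 37 degrees Celsius. CCF4 read at 460/530 nm ratio; positive and negative modulators judged by AC50.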

[2] = NFAT Signaling Pathway (AID 444); settings: Jurkat NFAT-bla M1, carbachol, beta-lactamase ratio, 5 h; at 17.2 µM (top of the series) unless noted;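 note: carbachol stimulus at about its EC50 of 1 µM final; % is set by controls: 0 for no effect and ±100 for the full control effect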
In short: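 Jurkat cells with NFAT-driven β-lactamase reporter and co-expressed M1 receptor, stimulated with carbachol (final 1 uM, ~EC50), compound titration, 5 h at 37 °C. CCF4 loaded 1 h at RT; 460/530 nm ratio gave %activity and AC50.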

[3] = Stat Signaling Pathway (AID 446); settings: ME-180 SIE beta-lactamase reporter, IL-6 stimulated, 5 h; at 17.2 µM (top of the series) unless noted;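 note: ME-180 cervical cancer cells given 40 pM IL-6 alongside compound; SIE-controlled beta-lactamase reporter measured as 460/530 nm FRET emission ratio; % is set by controls: 0 for no effect and ±100 for the full control effect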
In short: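 Compound effects on IL-6-induced STAT reporter activity were measured in ME-180 cells. After overnight culture, cells were co-treated with 40 pM IL-6 for 5 hrs before beta-lactamase substrate loading at room temperature.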

[4] = target: Glucocorticoid receptor (Homo sapiens) (UniProt P04150); test: GR-GFP Redistribution (AID 450;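 active = compounds whose dose series gives a full or clear partial fitted curve of increased nuclear translocation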; note: potency is the fitted concentration of half-maximal effect)
[5] = qHTS Assay for Identification of Small Molecule Agonists for Hypoxia Response Element Signaling Pathway (AID 914; active = well fitted activation curve with a large enough effect in the signal ratio, with a control signal flat, not every such curve was filed as active; the % refers to the signal ratio; note: % of control where 0% means no effect); settings: ME-180 (cervical carcinoma) HRE-bla reporter, beta-lactamase ratio, CoCl2, 17 h; activation: stronger effect = higher value
In short: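 HRE-bla ME-180 cells with beta-lactamase reporter under hypoxia response element, compounds with EC50 CoCl2 for 17 hours at 37 C. CCF4 substrate, 460nm/530nm emission ratio gave %Activity; AC50 from titration series.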

[6] = target: 3',5'-cyclic-AMP phosphodiesterase 4B (Homo sapiens) (UniProt Q07343); test: qHTS Assay for Inhibitors of PDE-IV (AID 607; active = well fitted activation curve with a large enough effect in the main read-out, with a control signal flat, not every such curve was filed as active; note: % of control where 0% means no effect)
In short: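 ACTOne HEK293 cells carry a modified cAMP-gated CNG channel and express endogenous PDE4; plated 1000 cells/well, compounds up to 22.9 uM final. Membrane-potential dye fluorescence (ex 535/em 590) was read; parental cells received 10 uM forskolin + 100 uM RO 20-1724.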

[7] = target: Guanine nucleotide-binding protein G(i) subunit alpha-1 (Homo sapiens) (UniProt P63096); test: qHTS Assay for Inhibitors of RGS12 GoLoco Motif Activity (Green Fluorophore) (AID 879; active = well fitted curve in the direction sought with a large enough effect; an effect the other way counts as inactive or inconclusive;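 note: 0% = labeled peptide with Gαi1 and full inhibition = labeled peptide alone without protein; negative values mean loss of peptide binding seen as reduced polarization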)
In short: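 A drop in FITC polarization marked displacement of the FITC-tagged RGS12 GoLoco peptide (10 nM) from Gαi1 (50 nM). Compounds were incubated 10 min at room temperature in Tris pH 7.5 buffer containing 150 mM NaCl, 0.1 mM GDP and 0.05% NP40; unlabeled peptide titration served as control.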

[8] = qHTS Assay for Identification of Small Molecule Agonists for Thrombopoietin (TPO) Signaling Pathway (AID 917; active = well fitted curve in the direction sought with a large enough effect; an effect the other way counts as inactive or inconclusive; note: % is set by controls: 0 for no effect and ±100 for the full control effect)
In short: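 Stimulation at the TPO EC50 (26 pM final) was used to detect activators. Ba/F3 mouse cells bearing human TPO receptor and a luciferase reporter under the Glycoprotein IIb promoter were exposed to compounds for 24 hrs at 37 C.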

[9] = target: Muscarinic acetylcholine receptor M1 (Rattus norvegicus) (UniProt P08482); test: qHTS Assay for Antagonists of Acetylcholine Muscarinic M1 Receptor: Measurement of IP-One Response (AID 944; active = well fitted curve in the direction sought with a large enough effect; an effect the other way counts as inactive or inconclusive; note: nearly all actives have a fitted effect of over 75% in size)
In short: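 IP1 accumulation measured via TR-FRET between d2-IP1 and Eu-cryptate anti-IP1 antibody after carbachol (200 nM, EC80) stimulation for 30 min; rat M1-transfected CHO cells received compound 10 min before agonist.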

[10] = target: Pyruvate kinase (Leishmania mexicana) (UniProt Q27686); test: qHTS Validation Assay for Inhibitors of Leishmania Mexicana Pyruvate Kinase (AID 945; active = well fitted curve in the direction sought with a large enough effect; an effect the other way counts as inactive or inconclusive;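 note: 0% = DMSO only neutral control wells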)
In short: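 Eight-point qHTS titrations in triplicate, data normalized to DMSO neutral control. Reaction: 0.2 nM LmPYK E451W mutant, 0.5 mM PEP, 0.1 mM ADP, 7 mM MgCl2, pH 7.2, one hour at room temperature; luminescent ATP detection.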

[11] = target: Pyruvate kinase PKM (Homo sapiens) (UniProt P14618); test: qHTS Assay for Activators of Human Muscle Pyruvate Kinase (AID 954; active = well fitted curve in the direction sought with a large enough effect, not every such curve was filed as active;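 note: 0% = uninhibited enzyme and -100% = no enzyme or full thiadiazolimine inhibition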)
In short: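 A coupled luminescent readout tracked ATP made from ADP by purified PKM2. Final conditions included 0.1 nM enzyme, PEP and ADP at 0.5 and 0.1 mM, pH 7.2 imidazole buffer with BSA, and a one-hour room-temperature reaction.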

[12] = target: Alpha-galactosidase A (Homo sapiens) (UniProt P06280); test: Counterscreen for Glucocerebrosidase Inhibitors: qHTS Assay for Human alpha-Galactosidase at pH 4.5 (AID 992; active = well fitted curve in the direction sought with a large enough effect; an effect the other way counts as inactive or inconclusive; note: 0% is about no effect)
In short: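 Citrate buffer pH 4.5, Tween-20 0.005%. Enzyme 2 nM, substrate 80 uM, 20 min RT. Stop pH 10. Fluorescence Ex 365/Em 440. AC50 by Hill fit.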

[13] = target: alpha-glucosidase (Oryza sativa, rice) (UniProt Q653V4); test: Counterscreen for Glucocerebrosidase Inhibitors: qHTS Assay for Rice alpha-Glucosidase at pH 5.0 (AID 997; active = well fitted curve in the direction sought with a large enough effect; an effect the other way counts as inactive or inconclusive;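 note: 0% = full activity with enzyme and -100% = basal without enzyme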)
In short: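 Endpoint fluorogenic assay at pH 5.0: compounds (0.7 nM to 77 uM) titrated against 4 nM rice enzyme and 400 uM 4-MU-alpha-glucoside for 20 min at room temperature; NaOH/glycine stop, read ex 365/em 440 nm, Hill-fitted AC50.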

Sequence of Glucocorticoid receptor (Homo sapiens) (P04150 whole entry, looked up): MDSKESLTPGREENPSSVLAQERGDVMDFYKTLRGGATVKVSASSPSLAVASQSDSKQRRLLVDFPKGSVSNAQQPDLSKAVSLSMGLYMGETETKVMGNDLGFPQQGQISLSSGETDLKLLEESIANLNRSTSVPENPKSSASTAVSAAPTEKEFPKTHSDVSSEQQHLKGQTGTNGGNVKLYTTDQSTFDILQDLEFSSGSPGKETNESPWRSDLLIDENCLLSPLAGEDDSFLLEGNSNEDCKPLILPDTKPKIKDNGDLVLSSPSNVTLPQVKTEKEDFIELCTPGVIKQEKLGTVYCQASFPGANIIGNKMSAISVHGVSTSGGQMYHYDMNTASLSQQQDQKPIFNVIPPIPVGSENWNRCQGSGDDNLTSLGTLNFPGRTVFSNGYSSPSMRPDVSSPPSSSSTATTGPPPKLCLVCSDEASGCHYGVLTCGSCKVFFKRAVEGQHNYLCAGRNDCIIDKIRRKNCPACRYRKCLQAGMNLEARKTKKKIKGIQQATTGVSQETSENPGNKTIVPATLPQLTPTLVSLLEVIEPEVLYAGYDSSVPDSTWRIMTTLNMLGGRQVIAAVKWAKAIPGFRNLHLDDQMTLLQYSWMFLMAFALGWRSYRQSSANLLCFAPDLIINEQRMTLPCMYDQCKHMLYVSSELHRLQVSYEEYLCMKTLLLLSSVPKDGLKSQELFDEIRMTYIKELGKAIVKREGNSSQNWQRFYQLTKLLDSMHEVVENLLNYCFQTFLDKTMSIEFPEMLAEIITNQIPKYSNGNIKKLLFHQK
Sequence of Pyruvate kinase (Leishmania mexicana) (Q27686 2-499 E452W): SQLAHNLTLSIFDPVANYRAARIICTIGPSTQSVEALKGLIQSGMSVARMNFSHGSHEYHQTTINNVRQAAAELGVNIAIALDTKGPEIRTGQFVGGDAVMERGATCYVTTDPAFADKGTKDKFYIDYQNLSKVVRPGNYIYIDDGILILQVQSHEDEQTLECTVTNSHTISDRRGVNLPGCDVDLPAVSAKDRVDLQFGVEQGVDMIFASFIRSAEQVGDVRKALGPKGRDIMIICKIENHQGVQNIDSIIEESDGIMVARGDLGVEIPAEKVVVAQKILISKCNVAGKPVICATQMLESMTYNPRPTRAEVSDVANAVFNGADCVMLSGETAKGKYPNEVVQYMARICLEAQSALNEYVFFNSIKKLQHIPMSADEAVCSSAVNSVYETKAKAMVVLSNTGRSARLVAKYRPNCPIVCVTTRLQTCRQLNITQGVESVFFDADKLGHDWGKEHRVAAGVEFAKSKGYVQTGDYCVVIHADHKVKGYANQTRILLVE
Sequence of 3',5'-cyclic-AMP phosphodiesterase 4B (Homo sapiens) (Q07343 whole entry, looked up): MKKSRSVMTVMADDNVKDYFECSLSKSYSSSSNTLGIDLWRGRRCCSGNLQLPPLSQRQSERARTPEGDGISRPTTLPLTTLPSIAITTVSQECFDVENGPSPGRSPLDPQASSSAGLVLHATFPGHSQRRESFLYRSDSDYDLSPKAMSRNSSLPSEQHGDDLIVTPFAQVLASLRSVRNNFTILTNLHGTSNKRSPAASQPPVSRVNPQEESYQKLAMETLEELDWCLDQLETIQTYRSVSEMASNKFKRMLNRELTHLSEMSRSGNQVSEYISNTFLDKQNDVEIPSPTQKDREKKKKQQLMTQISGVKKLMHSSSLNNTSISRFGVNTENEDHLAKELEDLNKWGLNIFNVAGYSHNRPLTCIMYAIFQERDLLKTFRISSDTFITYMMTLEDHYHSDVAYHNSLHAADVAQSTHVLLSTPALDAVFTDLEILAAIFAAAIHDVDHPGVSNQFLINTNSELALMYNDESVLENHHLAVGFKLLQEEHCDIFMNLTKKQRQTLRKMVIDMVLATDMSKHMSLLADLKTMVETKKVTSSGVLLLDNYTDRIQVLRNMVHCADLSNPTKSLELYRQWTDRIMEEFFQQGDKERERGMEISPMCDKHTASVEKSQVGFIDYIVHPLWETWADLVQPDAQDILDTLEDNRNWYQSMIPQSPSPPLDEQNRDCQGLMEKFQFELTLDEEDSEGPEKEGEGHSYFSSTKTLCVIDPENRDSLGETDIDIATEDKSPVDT
Sequence of Guanine nucleotide-binding protein G(i) subunit alpha-1 (Homo sapiens) (P63096 whole entry, looked up): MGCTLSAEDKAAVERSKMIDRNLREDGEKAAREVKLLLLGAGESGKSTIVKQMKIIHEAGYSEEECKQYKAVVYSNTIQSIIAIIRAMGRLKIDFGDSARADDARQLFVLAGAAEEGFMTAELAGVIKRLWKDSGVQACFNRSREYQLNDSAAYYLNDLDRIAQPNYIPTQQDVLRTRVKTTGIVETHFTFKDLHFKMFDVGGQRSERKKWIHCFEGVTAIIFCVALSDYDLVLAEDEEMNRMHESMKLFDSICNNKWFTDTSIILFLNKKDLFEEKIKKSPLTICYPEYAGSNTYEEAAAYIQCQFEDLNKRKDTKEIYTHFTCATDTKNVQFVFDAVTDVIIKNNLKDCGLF
Sequence of Pyruvate kinase PKM (Homo sapiens) (P14618 whole entry, looked up): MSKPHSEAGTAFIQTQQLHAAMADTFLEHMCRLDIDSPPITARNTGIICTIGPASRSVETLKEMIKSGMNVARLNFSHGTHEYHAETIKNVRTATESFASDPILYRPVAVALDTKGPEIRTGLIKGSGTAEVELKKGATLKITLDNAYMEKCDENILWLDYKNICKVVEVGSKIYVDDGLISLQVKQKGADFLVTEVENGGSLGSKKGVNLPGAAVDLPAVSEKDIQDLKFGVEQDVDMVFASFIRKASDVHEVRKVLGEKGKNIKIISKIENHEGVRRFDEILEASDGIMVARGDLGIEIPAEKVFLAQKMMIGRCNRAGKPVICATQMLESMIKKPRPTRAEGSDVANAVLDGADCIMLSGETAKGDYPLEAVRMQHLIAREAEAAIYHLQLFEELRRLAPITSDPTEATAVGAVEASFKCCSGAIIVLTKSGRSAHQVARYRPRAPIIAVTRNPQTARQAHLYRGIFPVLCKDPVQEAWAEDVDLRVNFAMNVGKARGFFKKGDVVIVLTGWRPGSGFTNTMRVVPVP
Sequence of Alpha-galactosidase A (Homo sapiens) (P06280 whole entry, looked up): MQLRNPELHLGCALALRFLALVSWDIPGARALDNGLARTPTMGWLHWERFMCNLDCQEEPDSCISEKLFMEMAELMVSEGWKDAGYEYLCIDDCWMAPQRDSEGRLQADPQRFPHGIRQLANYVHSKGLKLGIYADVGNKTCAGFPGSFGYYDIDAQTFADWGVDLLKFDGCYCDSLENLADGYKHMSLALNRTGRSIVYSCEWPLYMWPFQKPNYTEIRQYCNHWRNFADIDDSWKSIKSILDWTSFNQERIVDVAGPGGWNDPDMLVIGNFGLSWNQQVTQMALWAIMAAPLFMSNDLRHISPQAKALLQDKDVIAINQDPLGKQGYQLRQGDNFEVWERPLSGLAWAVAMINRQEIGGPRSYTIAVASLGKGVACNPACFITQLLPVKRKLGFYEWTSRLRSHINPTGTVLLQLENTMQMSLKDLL
Sequence of Muscarinic acetylcholine receptor M1 (Rattus norvegicus) (P08482 whole entry, looked up): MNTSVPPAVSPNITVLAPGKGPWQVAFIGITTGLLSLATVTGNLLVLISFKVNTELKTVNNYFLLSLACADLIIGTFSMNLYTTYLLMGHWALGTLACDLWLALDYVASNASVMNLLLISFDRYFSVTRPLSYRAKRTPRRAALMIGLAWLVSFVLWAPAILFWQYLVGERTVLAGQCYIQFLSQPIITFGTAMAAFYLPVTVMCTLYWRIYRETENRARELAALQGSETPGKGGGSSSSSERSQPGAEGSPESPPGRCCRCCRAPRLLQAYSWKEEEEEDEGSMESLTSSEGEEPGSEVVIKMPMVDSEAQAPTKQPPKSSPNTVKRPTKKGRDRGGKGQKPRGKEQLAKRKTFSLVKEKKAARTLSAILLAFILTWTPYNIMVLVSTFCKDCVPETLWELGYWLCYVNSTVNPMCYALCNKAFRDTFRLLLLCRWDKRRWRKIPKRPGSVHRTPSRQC

With CC(=O)N1CC=C2C(C#N)=C(N)C(C#N)(C#N)[C@H](c3ccoc3)[C@H]2C1 the activity change, negative = inhibition [1] was 8.44%, the activity change, negative = inhibition [2] was -12.2% and the activity, negative = inhibition [3] was 10.5%. It also gave a Potency [4] of over 20.6 µM and an activation [5] of -26.3%.

Cc1ccc(-n2c(SCC(=O)NCc3ccco3)nc3nc4c(cc3c2=O)COC(C)(C)C4)cc1 showed an activity change, negative = inhibition [1] of -7.85%, an activity change, negative = inhibition [2] of -16.8% and an activity, negative = inhibition [3] of -3.2%. It also gave a Potency [4] of over 20.6 µM and an activation [5] of -23.6%.

Work on CCN1CCC[C@@H]1CNC(=O)c1c(O)c(Cl)cc(Cl)c1OC yielded an activity change, negative = inhibition [1] of 10.6% [at 38 µM], an activity change, negative = inhibition [2] of 2.12% [at 38 µM] and an activity, negative = inhibition [3] of -20.4% [at 38 µM]. The Potency [6] was “inactive”, the outcome [7] was “inactive” and the Potency [8] was “inactive”. The Potency [9] was “inactive”, the Potency [10] was “inactive” and the outcome [11] was “inactive”. The outcome [12] was “inactive” and the outcome [13] was “inactive”.

Work on CN(Cc1ccccc1)Cc1c[nH]c2ccccc12 yielded an activity change, negative = inhibition [1] of 15.6%, an activity change, negative = inhibition [2] of -28.7% and an activity, negative = inhibition [3] of 7.69%. The Potency [4] was over 20.6 µM and the activation [5] was -19.8%.

For CC(=O)Oc1oc(-c2ccccc2)nc1/C=N/c1ccccn1, the activity change, negative = inhibition [1] was -71.1%, the activity change, negative = inhibition [2] was -130% (active) and the Potency [4] was over 20.6 µM.

For Cc1sc(-n2c(C)ccc2C)c(C#N)c1C, the activity change, negative = inhibition [1] was -5.35%, the activity change, negative = inhibition [2] was -9.11% and the activity, negative = inhibition [3] was 0.959%. The Potency [4] was over 20.6 µM and the activation [5] was 5.91%.

Cc1cc(Cl)ccc1OCC(=O)OC(C)C(=O)N(C)C (centres undefined) gave an activity change, negative = inhibition [1] of 3.68%, an activity change, negative = inhibition [2] of 17.7% and an activity, negative = inhibition [3] of -3.58%. It also gave a Potency [4] of over 20.6 µM and an activation [5] of -0.0413%.

Work on O=C(NCCN1CCCCC1)c1ccc(=O)oc1 yielded an activity change, negative = inhibition [1] of 13.4%, an activity change, negative = inhibition [2] of 6.11% and a Potency [4] of over 20.6 µM.

In the case of COc1cc2nc(-c3ccccc3)nc(N3CCCC3)c2cc1OC, the activity change, negative = inhibition [1] is reported as 24.5%, the activity change, negative = inhibition [2] is reported as -11.3% and the Potency [4] is reported as over 20.6 µM.

In the case of COC(=O)/C(=C1/Oc2cc(C)oc(=O)c2S1)C(F)(F)F, the activity change, negative = inhibition [1] is reported as 7.82%, the activity change, negative = inhibition [2] is reported as -131% (active) and the Potency [4] is reported as over 20.6 µM.

CCOC(=O)CCc1c(C)c(C#N)c2[nH]c3ccccc3n2c1=O gave an activity change, negative = inhibition [1] of -16.5%, an activity change, negative = inhibition [2] of -0.365% and a Potency [4] of over 20.6 µM.

With COc1ccc(N(CN2C(=O)C3C4C=CC(C4)C3C2=O)C(=O)c2ccco2)cc1 (centres undefined) the activity change, negative = inhibition [1] was -8.5%, the activity change, negative = inhibition [2] was 12.6% and the Potency [4] was over 20.6 µM.

For COc1cc(C2C(C(C)=O)=C(O)C(=O)N2c2ccc(Br)cn2)ccc1O (centres undefined), the activity change, negative = inhibition [1] was 2.47%, the activity change, negative = inhibition [2] was -15.5% and the Potency [4] was over 20.6 µM.

Compound Nc1nonc1-c1noc(-c2ccccc2)n1 has an activity change, negative = inhibition [1] of 7.84%, an activity change, negative = inhibition [2] of -13.1% and a Potency [4] of over 20.6 µM.

Compound CCOC(=O)CSc1nc(N)c(C#N)c(-c2ccc(OC)cc2)c1C#N has an activity change, negative = inhibition [1] of -27.1%, an activity change, negative = inhibition [2] of 2.57% and a Potency [4] of over 20.6 µM.

In the case of CC(=O)N/C(=N/c1nc(C)cc(C)n1)Nc1ccc(NC(C)=O)cc1, the activity change, negative = inhibition [1] is reported as -2.08%, the activity change, negative = inhibition [2] is reported as -3.91% and the Potency [4] is reported as over 20.6 µM.

CCOC(=O)c1c(C)n(C)c2ccc(OC)c(NC(=O)CN3CCSCC3)c12 gave an activity change, negative = inhibition [1] of -2.27%, an activity change, negative = inhibition [2] of -0.789% and a Potency [4] of over 20.6 µM.

COc1ccccc1C1/C(=C(/O)c2ccc(OC(C)C)cc2)C(=O)C(=O)N1c1cc(C)on1 (centres undefined) gave an activity change, negative = inhibition [1] of -28.1%, an activity change, negative = inhibition [2] of 27.8% and a Potency [4] of over 20.6 µM.

In the case of Cc1ccc(SCc2[nH]nc3c2C(c2ccc(C)o2)C(C#N)=C(N)O3)cc1 (centres undefined), the activity change, negative = inhibition [1] is reported as -23.1%, the activity change, negative = inhibition [2] is reported as -18.9% and the Potency [4] is reported as over 20.6 µM.

Work on C=C(Br)CN1CCN(CC(=C)Br)CC1 yielded an activity change, negative = inhibition [1] of 10.5%, an activity change, negative = inhibition [2] of -10.3% and a Potency [4] of over 20.6 µM.

For CSc1nc2sc3c(c2c(=O)n1C1CCCCC1)CCN(C)C3, the activity change, negative = inhibition [1] was -0.967%, the activity change, negative = inhibition [2] was -81.1% (active) and the Potency [4] was over 20.6 µM.

COC(=O)C1C(=O)CC(C)(O)C(C(=O)OC)C1c1ccccc1F (centres undefined) gave an activity change, negative = inhibition [1] of 0.159%, an activity change, negative = inhibition [2] of -0.943% and a Potency [4] of over 20.6 µM.

For COc1ccc(C=NCCC2(O)CC(C)N(C)CC2C)cc1 (centres undefined), the activity change, negative = inhibition [1] was -0.876%, the activity change, negative = inhibition [2] was 9.42% and the Potency [4] was over 20.6 µM.

With CNc1oc(-c2ccc(Cl)cc2)nc1C#N the activity change, negative = inhibition [1] was -1.98%, the activity change, negative = inhibition [2] was 18.3% and the Potency [4] was over 20.6 µM.

In the case of COc1ccc(/C(O)=C2\C(=O)C(=O)N(CCN3CCOCC3)C2c2ccccc2OC)cc1 (centres undefined), the activity change, negative = inhibition [1] is reported as -4.72%, the activity change, negative = inhibition [2] is reported as 15.6% and the Potency [4] is reported as over 20.6 µM.

c1ccc2c(c1)[nH]c1c(N3CCC4(CC3)OCCO4)ncnc12 gave an activity change, negative = inhibition [1] of -1.63%, an activity change, negative = inhibition [2] of 7.49% and a Potency [4] of over 20.6 µM.

In the case of COc1ccccc1Nc1ncnc2c1cnn2-c1cccc(C)c1, the activity change, negative = inhibition [1] is reported as -28.5%, the activity change, negative = inhibition [2] is reported as -14.7% and the Potency [4] is reported as over 20.6 µM.
